Source: PubChem (National Center for Advancing Translational Sciences (NCATS))
The list is not random: actives were taken first. Their share in the collection is about 22%.
Pf growth 96h: inhibits malaria parasite growth, 96 h | Potency, µM (titrated, usually from 28.7 µM), actives largely listed as inhibitors | actives 6.9% (n = 320,000) | P. falciparum luciferase reporter growth, 96 h
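Two-generation exposure (96 h) targets delayed-death phenotype. Reporter parasites carrying integrated firefly luciferase, in red cells at 2% hematocrit and 0.05% parasitemia final, kept at 37 C, 5% CO2; luminescence loss indicates inhibition.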
CHX counter: counter-screen for Shiga toxin inhibitors: cycloheximide protein synthesis inhibition; cell reporter, cycloheximide protein synthesis inhibition counterscreen; max response, %; actives 12% (n = 300,000); AID 2314; in the data active = max response mostly above about 13%, no sharp cut-off; inactive = mostly below about 14%; also: read at 38.3 µM for the half of the compounds with a filed dose
Pf growth 48h: inhibits P. falciparum growth in the first generation, 48 h; P. falciparum luciferase growth in erythrocytes, 48 h; Potency, µM (series often up to 28.7 µM), actives largely listed as inhibitors; actives 5.9% (n = 310,000); AID 504832
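Parasite viability was followed by luminescence of a genomically integrated firefly luciferase. Cultures held 0.1% parasitemia at 2% hematocrit (final), incubated under 5% CO2 at 37 C.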
Shiga inhibitor: Shiga toxin inhibition | actives 9.2% (n = 290,000) | Vero cells, Shiga toxin protein synthesis inhibition reporter | AID 2315 | inhibition, % at 38.7 µM; in the data active = inhibition mostly above about 28%, no sharp cut-off; inactive = mostly below about 43%
LmPK inhibitor: LmPK (Leishmania mexicana) enzyme inhibition; Potency, µM (highest dose often 57.5 µM), hits mostly inhibitors; purified LmPK, Kinase-Glo ATP luminescence, 1 h; actives 0.37% (n = 290,000); AID 1721
Target sequence (Q27686 whole entry, looked up): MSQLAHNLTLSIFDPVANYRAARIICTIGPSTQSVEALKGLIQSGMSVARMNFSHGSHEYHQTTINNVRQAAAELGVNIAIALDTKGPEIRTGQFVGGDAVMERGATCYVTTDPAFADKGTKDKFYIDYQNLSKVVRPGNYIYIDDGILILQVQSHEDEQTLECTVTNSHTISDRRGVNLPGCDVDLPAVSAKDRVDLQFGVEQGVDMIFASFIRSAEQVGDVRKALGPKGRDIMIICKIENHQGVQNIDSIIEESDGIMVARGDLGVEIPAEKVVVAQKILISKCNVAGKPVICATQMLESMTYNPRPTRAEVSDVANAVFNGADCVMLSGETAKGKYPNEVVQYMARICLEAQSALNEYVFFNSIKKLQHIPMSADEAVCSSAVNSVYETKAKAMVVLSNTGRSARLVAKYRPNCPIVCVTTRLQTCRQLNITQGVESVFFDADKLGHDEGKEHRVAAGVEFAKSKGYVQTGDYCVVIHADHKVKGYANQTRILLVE
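Kinase-Glo luminescence read after 1 h RT reaction of 0.1 nM LmPK with 0.5 mM PEP and 0.1 mM ADP. Activity scaled between uninhibited and enzyme-free controls.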
A number is an active result; n = inactive; u = inconclusive; x = not tested or not shown; [ ] = remark or other dose. Unless noted, calls follow the shape of the dose curve; as a rule, active = well fitted inhibition curve with a large enough effect; inconclusive = small, poorly fitted or top-dose-only effect, or another doubt; inactive = no such curve, though single readings can be large or run the other way.

SMILES	Pf growth 96h	CHX counter	Pf growth 48h	Shiga inhibitor	LmPK inhibitor
CCOC(=O)c1ccc2ncc(C(=O)OCC)c(Nc3ccc(N4CCOCC4)cc3)c2c1	u	n	u	n	n
CCC1CCCCN1C(=O)CCCc1ccccc1 (stereo not drawn)	n	34.9	n	70.4	n
Cc1ccc(S(=O)(=O)N2CCOC2CNC(=O)C(=O)NCCN2CCOCC2)cc1 (stereo not drawn)	n	n	n	n	n
O=C(/C=C/c1ccccc1)Oc1cccc2cccnc12	3.7µM	n	4.7µM	n	n
O=C(c1ccc(S(=O)(=O)Cc2cc(F)ccc2F)c([N+](=O)[O-])c1)N1CCCC1	u	n	n	n	n
CN1CCN(S(=O)(=O)c2cccs2)CC1	n	n	n	n	n
C/C(N)=C(/C#N)C(=O)CSc1nnc(NC(C)C)s1	u	30	n	58	n
Cc1c(Br)c([N+](=O)[O-])nn1CCCC(=O)N1CCN(c2ccccc2)CC1	u	n	u	n	n
Cc1cc(NC(=O)c2ccc(Cl)cc2)cc(C)c1OCC(=O)N1CCOCC1	n	33	n	77	n
COc1ccc(NC(=O)C2CCCN2S(=O)(=O)c2ccc(Cl)cc2)cc1 (stereo not drawn)	n	n	n	n	n
CNC(=O)c1ccsc1NC(=O)CS(=O)(=O)c1ccc(Cl)cc1	u	n	n	n	n
COc1ccccc1NC(=S)N=Nc1c(O)[nH]c2ccc(Br)cc12	1.04µM	n	0.928µM	n	n
Cc1ccc(C(=O)NNC(=O)c2ccncc2)cc1[N+](=O)[O-]	n	x	n	x	x
CC(C)NS(=O)(=O)c1ccc(Br)c(C(=O)OC(C)C(=O)NC2CCCCC2C)c1 (stereo not drawn)	n	x	u	x	x
CCOc1cc2[nH]c(=O)n(CCCCC(=O)NC3CCCCCC3)c(=O)c2cc1OCC	x	n	u	n	n
O=C(N/N=C/c1cccc(O)c1)c1cc(-c2ccccc2)nc2ccccc12	n	n	n	n	n
COc1ccccc1N1CCN(C(=O)CSc2nc3ccccc3o2)CC1	x	41	n	111	n
CCN(CC)C(=O)C(=O)c1cn(CC(=O)N2CCc3ccccc3C2)c2ccccc12	n	n	u	n	n
Cc1nn(-c2ccccc2)c(N)c1N=Nc1cccnc1	n	41	n	61	n
CCn1c(=O)c2c(O)cc(=O)oc2c2ccccc21	n	n	n	n	n
COc1cc(C(=O)N2CCCC(c3nc(-c4cccs4)no3)C2)cc(OC)c1OC (stereo not drawn)	n	n	n	n	n
CN(c1ccc(C(=O)O)cc1)S(=O)(=O)c1ccccc1	9.3µM	n	n	n	n
Cc1ccccc1-c1nnc(SCC(=O)N(C)c2c(N)n(Cc3ccccc3)c(=O)[nH]c2=O)n1C	n	x	n	x	x
COc1cccc(C2CC(c3cccs3)=NN2C(=O)CSc2nc3ccccc3s2)c1OC (stereo not drawn)	7.4µM	n	u	n	n
CC(C(=O)c1ccc(-c2ccccc2)cc1)[n+]1ccccc1 (stereo not drawn)	2.3µM	n	8.3µM	n	n
SMILES	Pf growth 96h	CHX counter	Pf growth 48h	Shiga inhibitor	LmPK inhibitor
Cn1c(=O)c2c(ncn2CCO)n(C)c1=O	4.26µM	n	n	n	n
Fc1ccc(-n2c(-c3cc(C4CC4)[nH]n3)n[nH]c2=S)cc1Cl	n	n	n	n	11.2µM
O=C(COc1ccc(Br)cc1)N1CCN(S(=O)(=O)/C=C/c2ccccc2)CC1	12µM	n	u	n	n
CCOC(=O)c1c(CN2CCOCC2)n(-c2ccccc2)c2cc(Br)c(O)cc12	1.9µM	n	1.7µM	n	n
Clc1ccc(C2[C@H]3CN(Cc4cccnc4)[C@H](c4ccccc4)C34CC2(c2cccnc2)C4)cn1 (stereo partly drawn)	4.7µM	n	10µM	n	n
COc1ccc(C2/C=C\CNCC(=O)N2Cc2ccc(F)cc2)cc1 (stereo not drawn)	n	n	u	n	n
COCCn1c(SCC(=O)Nc2ccccc2OC)nc2c([nH]c3ccccc32)c1=O	9.3µM	n	u	n	n
COc1ccc(NC2CCCN(C(=O)c3cccc(C)n3)C2)cc1OC (stereo not drawn)	u	n	n	n	n
CCOC(=O)c1c(C)[nH]c(C(=O)COC(=O)CNC(=O)C2CCCCC2)c1C	n	34	n	146	n
CC(C)C(=O)Nc1cccc(NC(=O)c2cccc(F)c2)c1	n	n	n	n	n
CS(=O)(=O)N1CCN(c2ccc(NC(=O)c3ccc([N+](=O)[O-])o3)cc2)CC1	u	30.2	n	52.9	n
N#Cc1ccc(S(=O)(=O)N2CCN(C(=O)[C@@H]3CCCN3C(=O)c3cccs3)CC2)cc1	u	x	n	x	x
CN(C)CCn1c(SCc2ccccc2C#N)nc2c(sc3ccccc32)c1=O	6.6µM	n	u	n	n
O=C(CCC1CCCN(C(=O)Cc2cccc(F)c2)C1)N1CCN(c2ccccn2)CC1 (stereo not drawn)	n	49.9	n	70.6	n
Cc1ccc(NC(=S)N=Nc2c(O)n(C)c3ccc(S(=O)(=O)N4CCOCC4)cc23)cc1C	n	n	3.3µM	n	n
CN1/C(=C\C(=O)c2cccnc2)C(C)(C)c2ccccc21	u	15	n	n	n
O=C(O)c1cccc(N/N=C/C2=C(Cl)c3cc(Cl)ccc3SC2)c1	8.3µM	65	n	129	n
Cc1nc2c(sc3nc4c(cc32)COC(C)(C)C4)c(=O)o1	u	n	u	n	n
N#CC[C@H](Cc1ccccc1)N1CCN(Cc2ccccc2)CCC1=O	n	n	n	n	n
CCC(C)(C)NC(=O)/C=C/c1cnc2ccccc2n1	n	73	n	77	n
CCN(CC)CCNCc1cc(Cl)ccc1OCc1ccccc1F	n	n	5.86µM	n	n
Cc1ccc(N2CC(C(=O)NCc3n[nH]c(=O)c4ccccc34)CC2=O)cc1 (stereo not drawn)	n	x	n	x	x
O=C(Nc1nc2ccccc2[nH]1)c1ccc(Cl)cc1	n	n	n	n	n
COc1ccc(-c2nnc(SCC(C)C)o2)cc1	n	58.4	n	55.4	n
CCN(CC)c1ccc2nc3ccccc3[n+](CC)c2c1	u	n	n	n	u
SMILES	Pf growth 96h	CHX counter	Pf growth 48h	Shiga inhibitor	LmPK inhibitor
O=C(Nc1ccc(NC(=O)C2CC2)nc1)c1ccccn1	n	18	n	62	14µM
CCOC(=O)COc1ccccc1C(=O)c1cnn(-c2ccccc2)c1	n	59	x	111	n
COCCCNCCCOc1ccc(Cl)cc1Br	u	n	u	n	n
CC(=O)Nc1cccc(C)c1	u	x	n	x	x
Nc1cc(OC(=O)c2ccc(F)cc2)nn1S(=O)(=O)c1ccccc1	n	n	n	n	n
CC1CCCCN1C(=O)c1cc2ccccc2cc1O (stereo not drawn)	n	n	u	n	n
COC(=O)[C@@]12OC[C@]34[C@H]([C@@H](O)[C@@H]1O)[C@@]1(C)C(=O)C(O[C@@H]5OC(CO)[C@@H](O)[C@@H](O)[C@@H]5O)=C[C@@H](C)[C@@H]1C[C@H]3OC(=O)[C@H](OC(=O)/C=C(\C)C(C)(C)OC(C)=O)[C@@H]24 (stereo partly drawn)	4.7µM	x	2.6µM	x	x
CCCCn1c(O)c(N=Nc2ccccc2O)c2ccccc21	n	x	6.6µM	x	x
Cc1cc(C(=O)OCC(=O)N2CCc3ccccc32)c(C)o1	x	25.1	n	n	n
COC(=O)Cc1c(O)ccn(Cc2ccc3c(c2)OCO3)c1=O	u	n	n	n	n
CCOC(=O)C[N+](CC)(CC)CC#Cc1ccccc1	n	n	n	n	n
COc1cc(C(C[N+](=O)[O-])c2c(C)[nH]c3ccccc23)cc(OC)c1OC (stereo not drawn)	n	n	13µM	n	n
CCCCn1c2ccc(F)cc2c2nnc(NN)nc21	u	n	n	n	n
